In PubChem BioAssay (EPA / NIEHS):
Records with an inconclusive call do not appear. Calls of active or inactive are those of the source. How the source made its calls, unless noted: active means hit-call score of the fitted dose curve at least 0.9, where 1 is the maximum; inconclusive means response in the unintended direction; inactive means score below 0.9.

Key:
[1] = TOX21_p53_BLA_p2_viability: Viability Assessment in the Tox21 HCT-116 p53 Agonism Beta-lactamase Assay, Phase 2 (AID 2283591);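 further: compound exposure lasted 16 h at 37 °C; actives lower the ATP signal meaning cytotoxicity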
How it was run: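 HCT116 p53-bla cells, 4000/well, dosed after 5 h plating (217-fold dilution of DMSO stocks) and incubated 16 h at 37C. Viability taken as cellular ATP by CellTiter-Glo luminescence after 30 min RT; signal loss marks cytotoxicity.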

[2] = target: Cellular tumor antigen p53 (Homo sapiens) (UniProt P04637); assay: TOX21_p53_BLA_p2_ratio: Tox21 HCT-116 p53 Agonism Beta-lactamase Assay, Ratio, Phase 2 (AID 2283592)
How it was run: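 Gain-of-signal p53 agonism was scored from the beta-lactamase FRET ratio (460/530 nm, 405 nm excitation) in HCT116 cells treated 16 h at 37C, 5% CO2, with DMSO serving as negative control and baseline.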

[3] = TOX21_p53_BLA_p3_viability: Viability Assessment in the Tox21 HCT-116 p53 Agonism Beta-lactamase Assay, Phase 3 (AID 2283593);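 further: cells exposed to compound for 16 h before reading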
How it was run: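 HCT116 cells, 4000/well, dosed 5 h after plating by pin transfer (217-fold dilution from DMSO stock) and incubated 16 h at 37C, 5% CO2. Viability read as ATP luminescence with CellTiter-Glo after 30 min at room temperature.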

[4] = TOX21_p53_BLA_p5_viability: Viability Assessment in the Tox21 HCT-116 p53 Agonism Beta-lactamase Assay, Phase 5 (AID 2283600)
How it was run: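 After the 460/530 nm beta-lactamase measurement, the wells received an ATP-detection luciferase reagent; signal was read 30 min later at RT. Compound treatment lasted 16 h on cells pre-incubated 5 h post-seeding.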

[5] = target: Cellular tumor antigen p53 (Homo sapiens) (UniProt P04637); assay: TOX21_p53_BLA_p4_ratio: Tox21 HCT-116 p53 Agonism Beta-lactamase Assay, Ratio, Phase 4 (AID 2283601)
How it was run: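 HCT-116 p53 beta-lactamase reporter cells (4000/well) preincubated 5 h, then compound (217-fold dilution of DMSO stock) for 16 h at 37C. CCF4-AM substrate added 2 h at room temperature; 460/530 nm emission ratio fitted upward versus DMSO.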

[6] = read-out: Transforming Growth Factor (TGFB1), TGFB1 (gene 7040); assay: LTEA_HepaRG_TGFB1: Life Technologies and Expression Analysis (LTEA) Assay for Transforming Growth Factor (TGFB1) Transporter using HepaRG (AID 2283533; active means hit-call score of the fitted dose curve at least 0.9, where 1 is the maximum; inactive means score below 0.9); settings: mRNA level, 48 h; actives raise or lower the signal
How it was run: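 TGFB1 transcript measured by qRT-PCR with normalisation to three housekeeping genes (ACTB, GAPDH, POLR2A); human HepaRG line treated in duplicate for 48 hr with an 8-point series topping at 100 uM, 0.5% DMSO vehicle, bidirectionally fitted.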

TIMP1, TIMP1 (gene 7076) = assay: LTEA_HepaRG_TIMP1: Life Technologies and Expression Analysis (LTEA) Assay for TIMP1 using HepaRG (AID 2283534; active means hit-call score of the fitted dose curve at least 0.9, where 1 is the maximum; inactive means score below 0.9); settings: mRNA level, 48 h; actives raise or lower the signal
How it was run: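 Bidirectional change in TIMP1 transcript versus 0.5% DMSO, measured by TaqMan qRT-PCR with three housekeeping genes for normalization. HepaRG human liver cells dosed 48 h in duplicate, top concentration 100 uM with half-log dilutions.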

[7] = read-out: Tumor necrosis factor receptor 1 (TNFRSF1A), TNFRSF1A (gene 7132); assay: LTEA_HepaRG_TNFRSF1A: Life Technologies and Expression Analysis (LTEA) Assay for Tumor necrosis factor receptor 1 (TNFRSF1A) using HepaRG (AID 2283535; active means hit-call score of the fitted dose curve at least 0.9, where 1 is the maximum; inactive means score below 0.9); settings: mRNA level, 48 h; actives raise or lower the signal
How it was run: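 mRNA measured by qRT-PCR (TaqMan, Fluidigm arrays) against ACTB/GAPDH/POLR2A housekeepers after 48 h chemical exposure of HepaRG cells. Top concentration 100 uM, half-log 8-point series, duplicates; vehicle 0.5% DMSO, both fit directions.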

[8] = read-out: Thyroid Hormone Responsive (THRSP), THRSP (gene 7069); assay: LTEA_HepaRG_THRSP: Life Technologies and Expression Analysis (LTEA) Assay for Thyroid Hormone Responsive (THRSP) using HepaRG (AID 2283536; active means hit-call score of the fitted dose curve at least 0.9, where 1 is the maximum; inactive means score below 0.9); settings: mRNA level, 48 h; actives raise or lower the signal
How it was run: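 Differentiated HepaRG cells treated 48 h in serum-free induction medium with 8 half-log concentrations up to 100 uM (0.5% DMSO), duplicates. THRSP mRNA by TaqMan qRT-PCR normalised to ACTB, GAPDH, POLR2A; bidirectional fit versus DMSO.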

[9] = read-out: Cellular tumor antigen p53 (Homo sapiens) (UniProt P04637); assay: LTEA_HepaRG_TP53: Life Technologies and Expression Analysis (LTEA) Assay for Tumor Protein P53 (TP53) using HepaRG (AID 2283537; active means hit-call score of the fitted dose curve at least 0.9, where 1 is the maximum; inactive means score below 0.9); settings: mRNA level, 48 h; actives raise or lower the signal
How it was run: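 Differentiated HepaRG cells in serum-free induction medium exposed 48 h in duplicate to 8 half-log concentrations, top 100 uM, 0.5% DMSO. TP53 mRNA by TaqMan qRT-PCR (Fluidigm), normalized to ACTB, GAPDH, POLR2A; fitted bidirectionally versus DMSO.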

[10] = read-out: UDP glucuronosyltransferase (UGT1A1), UGT1A1 (gene 54658); assay: LTEA_HepaRG_UGT1A1: Life Technologies and Expression Analysis (LTEA) Assay for UDP glucuronosyltransferase (UGT1A1) using HepaRG (AID 2283538; active means hit-call score of the fitted dose curve at least 0.9, where 1 is the maximum; inactive means score below 0.9); settings: mRNA level, 48 h; actives raise or lower the signal
How it was run: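 HepaRG cells, 0.5% DMSO vehicle, 48 h exposure in serum-free induction medium to 8-point half-log series topping at 100 uM, in duplicate. UGT1A1 mRNA by Fluidigm qRT-PCR, normalized to ACTB/GAPDH/POLR2A; bidirectional fit versus DMSO.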

[11] = read-out: UDP glucuronosyltransferase (UGT1A6), UGT1A6 (gene 54578); assay: LTEA_HepaRG_UGT1A6: Life Technologies and Expression Analysis (LTEA) Assay for UDP glucuronosyltransferase (UGT1A6) using HepaRG (AID 2283539; active means hit-call score of the fitted dose curve at least 0.9, where 1 is the maximum; inactive means score below 0.9); settings: mRNA level, 48 h; actives raise or lower the signal
How it was run: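 Expression was quantified by TaqMan qRT-PCR on Fluidigm arrays with ACTB/GAPDH/POLR2A normalization and bidirectional fitting against 0.5% DMSO. HepaRG cells (~100,000/well) were treated in duplicate for 48 h at eight half-log concentrations up to 100 uM in serum-free induction medium.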

[12] = read-out: X-box binding protein 1 (XBP1), XBP1 (gene 7494); assay: LTEA_HepaRG_XBP1: Life Technologies and Expression Analysis (LTEA) Assay for X-box binding protein 1 (XBP1) using HepaRG (AID 2283540; active means hit-call score of the fitted dose curve at least 0.9, where 1 is the maximum; inactive means score below 0.9); settings: mRNA level, 48 h; actives raise or lower the signal
How it was run: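 XBP1 transcript by qRT-PCR (housekeeping-normalized: ACTB, GAPDH, POLR2A) after 48 h chemical treatment of HepaRG cells, 8-point half-log series topping at 100 uM, vehicle 0.5% DMSO. Gain and loss of signal fitted relative to DMSO.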

[13] = LTEA_HepaRG_LDH_cytotoxicity: Cytotoxicity Assessment in the Life Technologies and Expression Analysis (LTEA) Assay (AID 2283563);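 on AC50: LDH activity released into spent culture medium as a marker of cell death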
How it was run: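 LDH release into culture medium read after 48 h chemical treatment of HepaRG cells. Duplicate wells, eight-point half-log series topping at 100 uM, 0.5% DMSO vehicle and baseline.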

[14] = target: Cellular tumor antigen p53 (Homo sapiens) (UniProt P04637); assay: TOX21_p53_BLA_p3_ratio: Tox21 HCT-116 p53 Agonism Beta-lactamase Assay, Ratio, Phase 3 (AID 2283596)
How it was run: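 HCT116 p53-bla cells (4000/well) given compound in DMSO (217-fold dilution) after 5 h, incubated 16 h at 37C. CCF4-AM substrate 2 h at room temperature; 460/530 nm emission ratio, gain fitted against DMSO.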

[15] = TOX21_p53_BLA_p4_viability: Viability Assessment in the Tox21 HCT-116 p53 Agonism Beta-lactamase Assay, Phase 4 (AID 2283597);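 further: hits lower the luminescence signal meaning cytotoxicity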
How it was run: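 Following a 16 h exposure at 37C, the treated HCT116 wells were first read for the FRET ratio. They were then lysed with CellTiter-Glo, and ATP luminescence was recorded after 30 min at room temperature.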

[16] = target: Cellular tumor antigen p53 (Homo sapiens) (UniProt P04637); assay: TOX21_p53_BLA_p5_ratio: Tox21 HCT-116 p53 Agonism Beta-lactamase Assay, Ratio, Phase 5 (AID 2283599)
How it was run: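 HCT-116 p53-bla cells (4000/well) plated 5 h, dosed with compound (217-fold DMSO dilution) for 16 h at 37 C; CCF4-AM substrate 2 h at room temperature. Activity is the 460/530 nm emission ratio (405 nm excitation), fitted in gain-of-signal direction versus DMSO.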

[17] = Tanguay_ZF_120hpf_MORT_legacy: (Legacy) Oregon State University Tanguay Lab 120 Hour Post-fertilization zebrafish Assay for Mortality (AID 2283633)
How it was run: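 Static waterborne exposure from 6 to 120 hpf at 28C of single dechorionated wild-type (5D) embryos per well, 0.64% DMSO final. Death recorded present/absent by brightfield at 24 and 120 hpf.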

[18] = Tanguay_ZF_120hpf_YSE_legacy: (Legacy) Oregon State University Tanguay Lab 120 Hour Post-fertilization zebrafish Assay for Yolk Sac Edema (AID 2283634)
How it was run: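 Presence or absence of yolk sac edema was recorded at 120 hpf in surviving larvae. These were wild-type Tropical 5D embryos, chorion removed at 4 hpf, held in static exposure at 28C from 6 hpf with 0.64% DMSO vehicle.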

[19] = ATG_XTT_Cytotoxicity: Cytotoxicity Assessment in the Attagene TRANS-FACTORIAL HepG2 Assay (AID 2283584)
How it was run: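 Viability endpoint from XTT after 24 h chemical exposure of reporter-transfected human HepG2 liver cells; signal loss fitted relative to DMSO negative control.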

Measured: AC50

Sequence of Cellular tumor antigen p53 (Homo sapiens) (P04637 whole entry, looked up): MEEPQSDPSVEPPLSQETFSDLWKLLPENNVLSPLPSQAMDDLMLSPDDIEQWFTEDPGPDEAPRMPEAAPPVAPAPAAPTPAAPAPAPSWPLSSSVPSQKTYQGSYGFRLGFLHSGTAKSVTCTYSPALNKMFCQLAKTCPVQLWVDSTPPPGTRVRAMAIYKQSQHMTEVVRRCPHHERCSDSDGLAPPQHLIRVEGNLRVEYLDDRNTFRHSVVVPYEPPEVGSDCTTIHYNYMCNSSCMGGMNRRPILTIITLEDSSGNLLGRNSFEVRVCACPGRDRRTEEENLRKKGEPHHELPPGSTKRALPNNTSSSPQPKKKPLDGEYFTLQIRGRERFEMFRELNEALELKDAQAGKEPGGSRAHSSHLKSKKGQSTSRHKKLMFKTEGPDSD

COC(=O)c1ccccc1CS(=O)(=O)NC(=O)Nc1nc(OC)cc(OC)n1
inactive: [1] | [2] | [3] | [4] | [5]

CCc1ccc(C(=O)NN(C(=O)c2cc(C)cc(C)c2)C(C)(C)C)cc1
active: [8] 21.5 µM | [10] 12.3 µM | [13] 81.9 µM
not listed: [3] | [4] | [18] | [19]
inactive: all other assays above

C#CCN1C(=O)COc2cc(F)c(N3C(=O)C4=C(CCCC4)C3=O)cc21
active: [10] 1.95 µM
inactive: [6] | TIMP1, TIMP1 (gene 7076) | [7] | [8] | [11] | [12] | [13] | [17] | [18]

COC(=O)c1ccccc1S(=O)(=O)NC(=O)Nc1nc(C)nc(OC)n1
inactive: [19] | [1] | [2] | [3] | [5]

CCC(C)Nc1c([N+](=O)[O-])cc(C(C)(C)C)cc1[N+](=O)[O-] (configuration not stated)
inactive: [6] | TIMP1, TIMP1 (gene 7076) | [7] | [8] | [11] | [13] | [17] | [18]
active: [10] 13.1 µM | [12] 73.8 µM

CCS(=O)(=O)c1cccnc1S(=O)(=O)NC(=O)Nc1nc(OC)cc(OC)n1
inactive: [19]

O=C(Nc1ccccc1)Nc1cnns1
active: [8] 73.5 µM | [10] 87.2 µM | [11] 77.9 µM | [12] 50 µM | [13] 77.2 µM | [2] 64.1 µM | [5] 52.9 µM
not listed: [4] | [19]
inactive: all other assays above

CCCN(CCC)c1c([N+](=O)[O-])cc(C(F)(F)F)cc1[N+](=O)[O-]
active: [10] 29.2 µM
inactive: [6] | TIMP1, TIMP1 (gene 7076) | [7] | [8] | [11] | [12] | [13] | [17] | [18]

CCN(CC)C(=O)SCc1ccc(Cl)cc1
not listed: [2] | [4] | [19]
inactive: all other assays above
